Experimental data: PubChem BioAssay (Tox21)
Inconclusive results are not listed. Active and inactive are the calls of the source. Unless noted, the call rests on the fitted dose curve; in most records, active means well fitted curve in the direction sought with a large enough effect in the repeat runs; inconclusive means weak or mixed curves; inactive means no such curve, though single readings can be large; an effect the other way counts as inactive or inconclusive.

Experiments:
[1] = qHTS assay to identify small molecule antagonists of the retinoid acid receptor (RAR) signaling pathway - cell viability counter screen (AID 1159551); further: nearly all actives have a fitted effect of over 35% in size
How it was run: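 In this counter screen, the RARE-luciferase line C3RL4 was exposed for 6 h at 37 C and 5% CO2 to compounds with retinol at 1 uM final. Cellular ATP, read by luminescence, served as the viability measure.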

[2] = qHTS assay to identify small molecule antagonists of the estrogen related receptor (ERR) signaling pathway from Tox21 library - cell viability counter screen (AID 1224834); further: nearly all actives have a fitted effect of over 30% in size
How it was run: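 Counter screen run in ERR cells (2,000 cells/well): cells pre-incubated 6 h, then treated with compounds for 17.5 h at 37 C. Fluorescence was read 30 min after CellTiter-Fluor addition.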

[3] = molecular target: Luciferin 4-monooxygenase (Photinus pyralis) (UniProt P08659); experiment: qHTS assay to identify small molecule inhibitors of firefly luciferase (AID 1224835); further: series mostly up to about 120 µM; nearly all actives have a fitted effect of over 25% in size
How it was run: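 Quantitative HTS format; KM concentrations of both substrates. Purified P. pyralis FLuc activity quantified from luminescence images.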

[4] = qHTS assay to identify small molecule agonists of the constitutive androstane receptor (CAR) signaling pathway - cell viability counter screen (AID 1224836); further: series mostly up to about 92 µM; nearly all actives have a fitted effect of over 45% in size
How it was run: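 HepG2-CYP2B6-hCAR, 2500 cells/well, 4 h pre-incubation; cpd 15 conc + PK11195 0.75 uM final; 23 h, 37 C/5% CO2; CellTiter-Fluor, fluorescence.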

[5] = qHTS assay to identify small molecule antagonists of the constitutive androstane receptor (CAR) signaling pathway - cell viability counter screen (AID 1224837); further: series mostly up to about 92 µM; nearly all actives have a fitted effect of over 45% in size
How it was run: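 CITCO at 50 nM final was added alongside compounds (15 concentrations) to double-stable hCAR/CYP2B6-2.2kb HepG2 cells. Following 23 hr at 37 C, cell viability was quantified by CellTiter-Fluor fluorescence intensity.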

[6] = molecular target: Nuclear receptor subfamily 1 group I member 3 (Homo sapiens) (UniProt Q14994); experiment: qHTS assay to identify small molecule antagonists of the constitutive androstane receptor (CAR) signaling pathway (AID 1224838); further: nearly all actives have a fitted effect of over 40% in size
How it was run: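 Inhibition of CITCO-driven (50 nM final) CYP2B6 reporter expression is measured in HepG2 cells stably carrying hCAR. Fifteen compound concentrations are applied for 24 h at 37 C, followed by luciferase luminescence.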

[7] = molecular target: Nuclear receptor subfamily 1 group I member 3 (Homo sapiens) (UniProt Q14994); experiment: qHTS assay to identify small molecule agonists of the constitutive androstane receptor (CAR) signaling pathway (AID 1224839); further: series mostly up to about 92 µM; nearly all actives have a fitted effect of over 15% in size
How it was run: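 HepG2-CYP2B6-hCAR cells, 2500/well, 4 h pre-incubation; compounds 15 conc.; PK11195 0.75 uM final; 24 h, 37 C/5% CO2; ONE-Glo luciferase read.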

[8] = molecular target: Thyrotropin receptor (Homo sapiens) (UniProt P16473); experiment: qHTS assay to identify small molecule agonists of the thyroid stimulating hormone receptor (TSHR) signaling pathway (AID 1224843; calls by dose curve; further: nearly all actives have a fitted effect of over 45% in size)
How it was run: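 Compounds are titrated over 15 concentrations, in triplicate, onto TSHR-HEK293 cells seeded at 800/well. Plates sit 30 min at room temperature before cAMP-d2 and anti-cAMP cryptate are added; signal is read after a further hour.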

[9] = qHTS assay to identify small molecule agonists of the hypoxia (HIF-1) signaling pathway - cell viability counter screen (AID 1224844; calls by dose curve; further: nearly all actives have a fitted effect of over 50% in size)
How it was run: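 In this counter screen, HRE-bla ME-180 cell viability after 17 hrs of compound exposure at 37C was read by CellTiter-Glo luminescence, multiplexed with the beta-lactamase reporter measurement.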

[10] = qHTS assay to identify small molecule agonists of H2AX (AID 1224845; active means well fitted activation curve with a large enough effect in the signal ratio in the repeat runs, not every such curve was filed as active; the % refers to the signal ratio; further: potency means the concentration at half of the fitted maximal effect)
How it was run: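 Wild-type CHO-K1 cells plated overnight, then exposed 3 hr at 37C to compounds at 15 concentrations (0.76% DMSO). Lysed, then HTRF anti-pH2AX(S139)-cryptate/anti-H2AX-d2 detection after 24 hr at room temperature; emissions 665 and 620 nm.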

[11] = qHTS assay to identify small molecule antagonists of the estrogen related receptor signaling pathway with the pleiotropic PPARgamma coactivator (PGC) from Tox21 10K library - cell viability counter screen (AID 1224840; active means well fitted cell-killing curve with a large enough effect in the repeat runs, not every such curve was filed as active; further: nearly all actives have a fitted effect of over 40% in size)
How it was run: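 Readout: fluorescence intensity from CellTiter-Fluor after 30 min at 37 C/5% CO2. Preceded by 17.5 h treatment of PGC/ERR cells with DMSO-dissolved compounds, added 6 h post-seeding.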

[12] = qHTS assay to identify small molecule agonists of the estrogen related receptor signaling pathway with the pleiotropic PPARgamma coactivator (PGC) from Tox21 10K library (AID 1224842); further: nearly all actives have a fitted effect of over 15% in size
How it was run: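 PGC/ERR reporter cells (NTP line) were seeded 2,000 per well, rested 6 h at 37 C/5% CO2, then pin-dosed with compounds in DMSO for 18 h at 37 C; luciferase read by One-Glo luminescence after 30 min at room temperature.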

[13] = qHTS assay to identify small molecule antagonists of the estrogen related receptor signaling pathway with the pleiotropic PPARgamma coactivator (PGC) from Tox21 10K library (AID 1224841; call rule not given here; further: series mostly up to about 92 µM; actives are mostly falling curves and most rising ones were filed inactive; nearly all actives have a fitted effect of over 50% in size)
How it was run: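 One-Glo luminescence, measured after half an hour at room temperature, quantified reporter output of PGC/ERR cells. These had been plated at 2,000 per well, incubated 6 h, dosed with compounds in DMSO, then kept 18 h at 37 C.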

Measured: Potency

Sequence of Nuclear receptor subfamily 1 group I member 3 (Homo sapiens) (Q14994 whole entry, looked up): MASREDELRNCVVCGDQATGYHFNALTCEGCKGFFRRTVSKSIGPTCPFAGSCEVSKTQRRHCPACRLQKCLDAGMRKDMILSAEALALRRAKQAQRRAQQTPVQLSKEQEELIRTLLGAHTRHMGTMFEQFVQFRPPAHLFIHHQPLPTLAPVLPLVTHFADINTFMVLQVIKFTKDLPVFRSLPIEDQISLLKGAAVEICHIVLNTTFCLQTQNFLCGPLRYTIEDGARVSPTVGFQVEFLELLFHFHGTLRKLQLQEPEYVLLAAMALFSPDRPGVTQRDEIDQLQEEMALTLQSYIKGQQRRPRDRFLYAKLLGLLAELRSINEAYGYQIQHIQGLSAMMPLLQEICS
Sequence of Luciferin 4-monooxygenase (Photinus pyralis) (P08659 whole entry, looked up): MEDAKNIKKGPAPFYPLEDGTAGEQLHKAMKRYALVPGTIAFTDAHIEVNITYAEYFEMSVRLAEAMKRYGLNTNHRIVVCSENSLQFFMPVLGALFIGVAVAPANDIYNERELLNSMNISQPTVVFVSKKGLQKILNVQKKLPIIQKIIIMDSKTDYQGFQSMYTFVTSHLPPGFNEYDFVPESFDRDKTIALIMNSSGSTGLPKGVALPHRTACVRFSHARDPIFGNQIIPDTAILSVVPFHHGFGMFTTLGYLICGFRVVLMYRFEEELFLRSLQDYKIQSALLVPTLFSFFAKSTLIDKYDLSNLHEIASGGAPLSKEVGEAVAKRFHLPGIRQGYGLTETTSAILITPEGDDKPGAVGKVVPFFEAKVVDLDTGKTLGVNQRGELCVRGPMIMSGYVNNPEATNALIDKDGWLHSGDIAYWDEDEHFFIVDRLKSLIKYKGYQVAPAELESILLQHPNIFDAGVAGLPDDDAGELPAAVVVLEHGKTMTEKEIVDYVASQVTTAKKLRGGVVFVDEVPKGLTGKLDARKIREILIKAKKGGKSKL
Sequence of Thyrotropin receptor (Homo sapiens) (P16473 whole entry, looked up): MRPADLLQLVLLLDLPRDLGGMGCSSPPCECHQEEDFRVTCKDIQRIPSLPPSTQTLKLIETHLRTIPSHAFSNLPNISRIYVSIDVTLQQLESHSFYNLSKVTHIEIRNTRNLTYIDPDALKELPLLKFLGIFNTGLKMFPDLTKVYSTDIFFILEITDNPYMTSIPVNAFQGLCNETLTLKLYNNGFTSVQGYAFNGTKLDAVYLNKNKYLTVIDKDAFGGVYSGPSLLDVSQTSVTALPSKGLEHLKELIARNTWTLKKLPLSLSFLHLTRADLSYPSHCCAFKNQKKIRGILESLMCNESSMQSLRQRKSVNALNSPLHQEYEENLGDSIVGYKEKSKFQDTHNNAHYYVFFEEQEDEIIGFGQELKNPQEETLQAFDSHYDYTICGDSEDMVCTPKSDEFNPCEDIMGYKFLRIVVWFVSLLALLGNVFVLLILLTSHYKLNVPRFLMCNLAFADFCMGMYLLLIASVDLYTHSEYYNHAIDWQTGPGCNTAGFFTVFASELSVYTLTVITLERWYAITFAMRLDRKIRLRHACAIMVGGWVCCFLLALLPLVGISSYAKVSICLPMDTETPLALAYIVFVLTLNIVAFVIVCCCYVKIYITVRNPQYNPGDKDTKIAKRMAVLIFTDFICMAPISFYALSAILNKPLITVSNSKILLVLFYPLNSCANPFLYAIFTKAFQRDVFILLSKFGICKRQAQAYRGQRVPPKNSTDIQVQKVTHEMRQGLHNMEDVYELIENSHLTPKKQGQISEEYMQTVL

CC(C)C(=O)OC(=O)C(C)C
inactive: [1] | [2] | [3] | [4] | [5] | [6] | [7] | [8] | [9] | [10]

C[N+](C)(CCOc1ccccc1)Cc1cccs1
inactive: [1] | [2] | [3] | [4] | [5] | [11] | [12] | [8] | [9] | [10]

Cc1onc(-c2c(Cl)cccc2Cl)c1C(=O)Cl
inactive: [1] | [2] | [3] | [4] | [5] | [6] | [7] | [8] | [9] | [10]

O=C(c1ccccc1)C1(O)CCCCC1
inactive: [1] | [2] | [3] | [4] | [5] | [6] | [7] | [8] | [9] | [10]

CCOc1ccccc1OCC
inactive: [1] | [2] | [3] | [4] | [5] | [11] | [13] | [12] | [8] | [9]

C[C@@H]1C[C@H]2[C@@H]3C[C@H](F)C4=CC(=O)C(Cl)=C[C@]4(C)[C@@]3(F)[C@@H](O)C[C@]2(C)[C@@]1(O)C(=O)CO
inactive: [1] | [2] | [3] | [4] | [5] | [6] | [7] | [11] | [8] | [10]

Cc1nc2ccc(CN(C)c3ccc(C(=O)N[C@@H](CCC(=O)O)C(=O)O)s3)cc2c(=O)[nH]1
active: [10] 619 nM
inactive: [1] | [2] | [3] | [4] | [5] | [6] | [7] | [11] | [8] | [9]

NC(=O)NC1N=C([O][Al])NC1=O (stereo unspecified)
inactive: [1] | [2] | [3] | [4] | [5] | [11] | [8] | [9] | [10]

CCOC(=O)C(=O)CCCCCCl
inactive: [1] | [2] | [3] | [4] | [5] | [6] | [7] | [11] | [8] | [9] | [10]

CN1CCC(=C2c3ccccc3CCc3cccnc32)CC1
inactive: [1] | [2] | [3] | [4] | [5] | [6] | [7] | [8] | [9] | [10]

C=COC(=O)C(C)(CC)CCC(C)C (stereo unspecified)
inactive: [1] | [2] | [3] | [4] | [5] | [6] | [7] | [11] | [9] | [10]
